Data on 15 compounds can be found in PubChem BioAssay (NCI).

The panel holds about 83,000 compounds, 20% with a hit somewhere; the sample as a whole holds those more often.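 Cells were grown in 96-well plates and exposed to the test compound at a single concentration for 48 hours; results are reported as percent growth, with values below 10 considered active.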 Activity calls are given as the source filed them.

For this assay, the system named is SF-539 CNS. As to the kind of experiment: NCI-60 one-dose screen, 48 h (100 = growth as untreated, 0 = no growth, -100 = all killed). Conditions: 10 µM unless noted.
`C=CCc1nc2ccccc2s1`: the growth is 119% (inactive).

On to `CCN(CC)CCCNCc1cc(-c2ccccc2)nc2ccccc12`, for which the growth was 32.7% (inactive).

Regarding `C=C(C)[C@@H]1CC[C@]2(C(N)=O)CC[C@]3(C)[C@H](CC[C@@H]4[C@@]5(C)C/C(=C/c6cccnc6)C(=O)C(C)(C)[C@@H]5CC[C@]43C)[C@@H]12`, the growth was -14.3% [100 µM] (active).

As for `COC(=O)C(=Cc1ccccc1[N+](=O)[O-])C(=O)OC`, the growth is 58.1% (inactive).

Take `CCOC(CNC(=O)c1cccc([N+](=O)[O-])c1)OCC`: the growth is 96.9% (inactive).

`Cc1ccc(-c2cc(O)c(-c3ccc(C)cc3C)cc2O)c(C)c1`: the growth was 47.8% (inactive).

`Fc1cc2[nH]ncc2c2c3c(c(-c4cn[nH]c4)nc12)CCCC3`: the growth is -30.7% (active).

Consider `O=C(CCN1CCCCC1)c1ccc(Cl)cc1`, for which the growth was 99.9% (inactive).

For the compound `CCOC(=O)C1=C(C(=O)c2ccc(Br)cc2)C(c2ccc(Br)cc2)NC(=S)N1` (stereo not given), the growth was 99.5% (inactive).

In the case of `Cn1cc(-c2noc(-c3cn(C)c4ncc(F)cc34)n2)c2cc(Cl)ccc21`, the growth was 46% (inactive).

Turning to `O=[N+]([O-])c1cc([N+](=O)[O-])c(NN=C(c2ccc(O)cc2)c2ccc(O)cc2)cc1Cl`, the growth is -51.9% (active).

As for `NNC(=O)c1ccc(C(=O)NN)cc1`, the growth was 115% (inactive).

As to `CN(C)CCOc1ccc(/C(=C(/CCCl)c2ccccc2)c2ccccc2)cc1`, the growth was 1.72% (active).

Consider `CC(=O)Nc1ccc2nc3ccc(NC(C)=O)cc3[n+](-c3ccccc3)c2c1`, for which the growth was 89.3% (inactive).

`COc1ccc(/C=C(/C(=O)c2ccc(Cl)cc2)C(=O)C(F)(F)F)cc1`: the growth is 108% (inactive).
